Experimental data published in PubChem BioAssay (NCATS).
Records with an inconclusive call do not appear. A call without a number means that no potency is given here. Values without a mark were called inactive. Calls of active or inactive are those of the source. Calls come from the whole dose curve; as a rule, active = well fitted curve in the direction sought with a large enough effect; inconclusive = small, poorly fitted or top-dose-only effect, or another doubt; inactive = no such curve, though single readings can be large; an effect the other way counts as inactive or inconclusive. Peptide text beside a SMILES is read from it.

What was measured:
[1] = target: Cellular tumor antigen p53 (Homo sapiens) (UniProt P04637); assay: Primary qHTS for small molecule compounds that upregulate eGFP-tagged delta133p53alpha (in N-terminal) cells. (AID 2060322); conditions: NCI-H358 eGFP-delta133p53alpha fluorescence, 24 h; activation: hits give high values; note: nearly all actives have a fitted effect of over 75% in size; note: potency is the fitted concentration of half-maximal effect
Chain of Cellular tumor antigen p53 (Homo sapiens) (P04637 whole entry, looked up): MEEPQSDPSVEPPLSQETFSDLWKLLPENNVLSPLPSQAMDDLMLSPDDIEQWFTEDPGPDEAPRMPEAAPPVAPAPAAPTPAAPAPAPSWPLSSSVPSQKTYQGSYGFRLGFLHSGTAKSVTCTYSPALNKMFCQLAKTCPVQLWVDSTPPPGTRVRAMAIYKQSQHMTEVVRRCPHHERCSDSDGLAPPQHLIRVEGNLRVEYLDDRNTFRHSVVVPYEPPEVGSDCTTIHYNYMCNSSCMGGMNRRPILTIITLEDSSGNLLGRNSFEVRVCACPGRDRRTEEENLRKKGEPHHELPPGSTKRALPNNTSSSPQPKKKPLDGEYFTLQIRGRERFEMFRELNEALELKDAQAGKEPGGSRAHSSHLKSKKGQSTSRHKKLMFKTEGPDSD
Outline: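 NCI-H358 cells pre-induced 24 h with 10 ng/ml doxycycline to express N-terminal eGFP-delta133p53alpha, then dosed 24 h at 37C without doxycycline; fixed, Hoechst-stained, GFP intensity by laser scanning cytometry, normalized to DMSO (0%) and 57.5 uM 5-azacytidine (100%).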

[2] = target: Aldehyde dehydrogenase, mitochondrial (Homo sapiens) (UniProt P05091); assay: qHTS for Inhibitors of the Aldehyde Dehydrogenase Family (ALDH2) Primary screen (AID 2061308); conditions: ALDH2 enzyme inhibition qHTS, 1536-well; series mostly up to 56 µM; note: nearly all actives have a fitted effect of over 55% in size
[3] = target: Retinaldehyde dehydrogenase 3 (Homo sapiens) (UniProt P47895); assay: qHTS for Inhibitors of the Aldehyde Dehydrogenase Family (ALDH1A3) Primary screen (AID 2061315); conditions: ALDH inhibition qHTS; series mostly up to 56 µM

Compound	activation [1] [%]	Potency [2]	Potency [3]	Potency [1]
CC1(C)CCCC2(C)C(CO)C(CO)=CCC12 (stereo not drawn)	-3.82	inactive	inactive	
CC(C)CCC[C@@H](C)[C@H]1CC[C@H]2[C@@H]3CC(=O)[C@H]4C[C@@H](O)CC[C@]4(C)[C@H]3CC[C@]12C	-7	inactive	inactive	
O=C(/C=C/c1ccccc1)OC[C@]12O[C@H]1[C@@H](O)[C@@H]1C=CO[C@@H](O[C@@H]3O[C@H](CO)[C@@H](O)[C@H](O)[C@H]3O)[C@@H]12	7.14	inactive	inactive	
CC(=O)OCC1=C[C@@H]2OC(=O)C3=CO[C@@H](O[C@@H]4O[C@H](CO)[C@@H](O)[C@H](O)[C@H]4O)[C@H]1[C@@H]32	-16.8	inactive	inactive	
CC(=O)O[C@H]1[C@H](Oc2ccccc2COC(=O)C2(O)C=CCCC2=O)O[C@H](CO)[C@@H](O)[C@@H]1O (stereo partly drawn)	-9.92	inactive	inactive	
CC(O)/C=C/C1OC(=O)CC1Nc1ccc(C(=O)O)cc1 (stereo not drawn)	-6.11	inactive	inactive	
CCNc1nc(Nc2cc(F)c(C(=O)N3CCOCC3)cc2OC)ncc1C(F)(F)F	10.7	inactive	inactive	
C[C@@]12C[C@]3(O)O[C@H](O1)[C@]1(COC(=O)c4ccccc4)[C@H]3C[C@@]12O[C@@H]1O[C@H](CO)[C@@H](O)[C@H](O)[C@H]1O	25	inactive	inactive	
N=c1nc2n(cc1F)C1OC(CO)C(O)C1O2 (stereo not drawn)	0.333	inactive	inactive	
CC1CCC2(C=O)C(CO)=CCCC2C1(C)CC(=O)O (stereo not drawn)	-0.763	inactive	inactive	
CCc1cc(S(=O)(=O)O)c2cc(C(C)C)cccc1-2	4.33	inactive	inactive	
CC1NC(=O)CNC(=O)C(C(C)C)NC(=O)C2CCCN2C(=O)C(C(C)C)NC(=O)C(Cc2c[nH]c3ccccc23)NC1=O (stereo not drawn) (cyclo(GAWVPV); configuration not given here)	3.57	inactive	inactive	
C[C@]12C=CC(=O)C=C1CC[C@@H]1[C@@H]2[C@@H](O)C[C@@]2(C)[C@H]1CC[C@]2(O)C(=O)COC(=O)CCC(=O)O	13	inactive	inactive	
CC1CCC2C(C(=O)O)=CC3C(O)C(C)(C)CC123 (stereo not drawn)	-0.763	inactive	inactive	
C=CC1(C)C=C2C(=O)CC3C(C)(C)CCCC3(C(=O)O)C2(O)CC1 (stereo not drawn)	-15.3	inactive	inactive	
CC(=O)O[C@H]1C[C@@]2(C)[C@@H](CC[C@H]3[C@@]4(C)C=CC(=O)[C@@H](C)[C@@H]4[C@H](OC(C)=O)C(=O)[C@@]32C)/C1=C(\CCC=C(C)C)C(=O)O	-16	inactive	inactive	
CN1c2c(nc(N)[nH]c2=O)NC[C@@H]1CNc1ccc(C(=O)N[C@@H](CCC(=O)O)C(=O)O)cc1	-8.33	inactive	inactive	
O=C(Nc1ccn[nH]1)c1c(F)cccc1F	12.3	inactive	inactive	
C=C1CCc2occ(C)c2[C@H]2[C@H]1[C@@]13O[C@@]1(C[C@@H](C)[C@H]3OC(C)=O)[C@H]1O[C@@]21C	-19.6	inactive	inactive	
C=C1CCC(OC(C)=O)C2(C)CC3(O)OC(=O)C(C)=C3CC12 (stereo not drawn)	-2.29	inactive	inactive	
O=C(O)c1ccnc(-c2cc(C(=O)NCCc3ccccc3)ccn2)c1	4.47	inactive	inactive	
O=C(Nc1ccccc1-c1cn2c(CN3CCNCC3)csc2n1)c1ccc2ccccc2n1	11	inactive	inactive	
C=CC(C)(C)C12Nc3c(ccc4c3OC(C)(C)C=C4)C1(O)CC1C(=O)N3CCCC3C(=O)N12 (stereo not drawn)	-0.763	inactive	inactive	
O=C(Nc1cccc([N+](=O)[O-])c1)c1cccc(S(=O)(=O)N2CCCCCC2)c1	1.67	inactive	inactive	
COC(=O)C[C@H]1C(C)(C)[C@H](OC(=O)C(C)C)C2CC3=C4CC(=O)O[C@@H](c5ccoc5)[C@]4(C)CCC3[C@@]1(C)C2=O (stereo partly drawn)	11.6	inactive	inactive	
CCN(CC)c1ccc2c(O)c(C=Nc3ccc(CC(=O)O)c(-c4c5c(nc6ccccc46)CCC(C(=O)NN)C5)c3)c(=O)oc2c1 (stereo not drawn)		inactive	inactive	5.36 µM (active)
